Measured values from the OligoGym collection.

Each sequence was assayed against C15orf54 (assay: pooled miR-30 sensor sort-seq; sequence = guide strand). Settings: shRNA.
Note: reference of the scale not given here.

**Q.** For TTCAAGATCAAACTAGGCCATG, which sensor-assay potency score (higher = more potent) is on record?
**A.** The sensor-assay potency score (higher = more potent) was -1.17.

**Q.** Which sensor-assay potency score (higher = more potent) does the source give for TTCAGTTTGTGACTTTTGCTGG here?
**A.** Its sensor-assay potency score (higher = more potent) is 0.098.

**Q.** For TTCTGTAGGCACTACATTCTGG, which sensor-assay potency score (higher = more potent) is on record?
**A.** The sensor-assay potency score (higher = more potent) was -0.0345.

**Q.** For AACAACAACAAGAATATCCTGC, which sensor-assay potency score (higher = more potent) is on record?
**A.** The sensor-assay potency score (higher = more potent) was 0.568.

**Q.** How did the sensor-assay potency score (higher = more potent) turn out when TTCACCTTCTTGAAGAACCTGC was run?
**A.** Its sensor-assay potency score (higher = more potent) is 0.924.

**Q.** How did the sensor-assay potency score (higher = more potent) turn out when TTGAAAGGGACATCTGTTGGAT was run?
**A.** The sensor-assay potency score (higher = more potent) was 0.0555.

**Q.** Which sensor-assay potency score (higher = more potent) does the source give for TTATTTGAAAGGGACATCTGTT here?
**A.** The sensor-assay potency score (higher = more potent) was -0.498.

**Q.** With TAGTATAATAAAGTTATGCTAC as the sequence, how does the sensor-assay potency score (higher = more potent) read?
**A.** Its sensor-assay potency score (higher = more potent) is -0.835.

**Q.** For TATTTGAACATATAAGATGTTA, which sensor-assay potency score (higher = more potent) is on record?
**A.** Its sensor-assay potency score (higher = more potent) is -0.68.

**Q.** For TTAAGCAATGAGCTCAATCTAG, which sensor-assay potency score (higher = more potent) is on record?
**A.** Its sensor-assay potency score (higher = more potent) is -0.475.

Each sequence was assayed against C15orf58 in the same assay as above. Settings: shRNA.

**Q.** For TTTGGGTCTGTAGCTCCCGTAG, which sensor-assay potency score (higher = more potent) is on record?
**A.** Its sensor-assay potency score (higher = more potent) is -1.43.

**Q.** Which sensor-assay potency score (higher = more potent) does the source give for AACATTGAAAGCTTCACCGTCC here?
**A.** The sensor-assay potency score (higher = more potent) was 0.994.

**Q.** With TTGAAGTTGAACTGTACAGGGT as the sequence, how does the sensor-assay potency score (higher = more potent) read?
**A.** The sensor-assay potency score (higher = more potent) was 0.153.

**Q.** Which sensor-assay potency score (higher = more potent) does the source give for TGCCTGTACGTCTTCTGCCTGG here?
**A.** Its sensor-assay potency score (higher = more potent) is -0.932.

**Q.** With TGAAGTTGAACTGTACAGGGTC as the sequence, how does the sensor-assay potency score (higher = more potent) read?
**A.** The sensor-assay potency score (higher = more potent) was 0.667.

**Q.** For TTATCAAGGACTCCAAGTCAGG, which sensor-assay potency score (higher = more potent) is on record?
**A.** The sensor-assay potency score (higher = more potent) was -1.43.

**Q.** Which sensor-assay potency score (higher = more potent) does the source give for TCTTGTTGAAGTTGAACTGTAC here?
**A.** The sensor-assay potency score (higher = more potent) was 0.172.

**Q.** ATCTTGTTGAAGTTGAACTGTA was tested. Which sensor-assay potency score (higher = more potent) did it give?
**A.** Its sensor-assay potency score (higher = more potent) is -0.903.

**Q.** TGTCAGGCTGCTGAAGTCCTGG was tested. Which sensor-assay potency score (higher = more potent) did it give?
**A.** Its sensor-assay potency score (higher = more potent) is -0.843.

**Q.** Which sensor-assay potency score (higher = more potent) does the source give for TCTTCTTGCAGCAGAGTCCCAG here?
**A.** The sensor-assay potency score (higher = more potent) was -0.775.

**Q.** ATTGAAAGCTTCACCGTCCTTT was tested. Which sensor-assay potency score (higher = more potent) did it give?
**A.** The sensor-assay potency score (higher = more potent) was 0.575.

These sequences were tested against C16orf55 in the same assay as above. Settings: shRNA.

**Q.** For TTCCTGGGAATGCTTCTCCATC, which sensor-assay potency score (higher = more potent) is on record?
**A.** The sensor-assay potency score (higher = more potent) was -1.49.

**Q.** How did the sensor-assay potency score (higher = more potent) turn out when TTAGATTTTGGAACTGAATAGG was run?
**A.** The sensor-assay potency score (higher = more potent) was -0.116.

**Q.** TTTGGAACTGAATAGGTGGATC was tested. Which sensor-assay potency score (higher = more potent) did it give?
**A.** Its sensor-assay potency score (higher = more potent) is -0.304.

**Q.** With TTTTGGAACTGAATAGGTGGAT as the sequence, how does the sensor-assay potency score (higher = more potent) read?
**A.** The sensor-assay potency score (higher = more potent) was -0.336.

**Q.** How did the sensor-assay potency score (higher = more potent) turn out when TTCTCCATCAACTTCTCCTTAG was run?
**A.** The sensor-assay potency score (higher = more potent) was -0.561.

**Q.** TTATAGGCGTCTGCTGTACTGG was tested. Which sensor-assay potency score (higher = more potent) did it give?
**A.** The sensor-assay potency score (higher = more potent) was -0.778.

**Q.** Which sensor-assay potency score (higher = more potent) does the source give for TAGGCGTCTGCTGTACTGGGGT here?
**A.** The sensor-assay potency score (higher = more potent) was 0.489.

**Q.** With TAGATTTTGGAACTGAATAGGT as the sequence, how does the sensor-assay potency score (higher = more potent) read?
**A.** Its sensor-assay potency score (higher = more potent) is -0.346.

**Q.** With TGGACTTTTGCTTTACATCAGG as the sequence, how does the sensor-assay potency score (higher = more potent) read?
**A.** Its sensor-assay potency score (higher = more potent) is -1.63.

**Q.** TTACATCAGGTTTCTCTTCCAG was tested. Which sensor-assay potency score (higher = more potent) did it give?
**A.** Its sensor-assay potency score (higher = more potent) is 0.199.

**Q.** How did the sensor-assay potency score (higher = more potent) turn out when TTCTCTGCTGGTCACTCCCGCT was run?
**A.** Its sensor-assay potency score (higher = more potent) is -1.51.

**Q.** With TCTCCTTAGATTTTGGAACTGA as the sequence, how does the sensor-assay potency score (higher = more potent) read?
**A.** Its sensor-assay potency score (higher = more potent) is -0.0429.

These sequences were tested against C17orf103 in the same assay as above. Settings: shRNA.

**Q.** TTGAGCCGGACAGTGAACTGGC was tested. Which sensor-assay potency score (higher = more potent) did it give?
**A.** The sensor-assay potency score (higher = more potent) was -0.109.

**Q.** Which sensor-assay potency score (higher = more potent) does the source give for TGGGACCTCGGTGTGCTGCAGG here?
**A.** The sensor-assay potency score (higher = more potent) was -1.5.

**Q.** For TCTCCTTGACGTACTTCTGGAT, which sensor-assay potency score (higher = more potent) is on record?
**A.** The sensor-assay potency score (higher = more potent) was -0.358.

**Q.** How did the sensor-assay potency score (higher = more potent) turn out when ACGTACTTCTGGATGTACCAGC was run?
**A.** The sensor-assay potency score (higher = more potent) was -1.62.

**Q.** How did the sensor-assay potency score (higher = more potent) turn out when ATCTGGGACCTCGGTGTGCTGC was run?
**A.** Its sensor-assay potency score (higher = more potent) is -1.85.

**Q.** For TTCTCCTTGACGTACTTCTGGA, which sensor-assay potency score (higher = more potent) is on record?
**A.** The sensor-assay potency score (higher = more potent) was -0.93.

**Q.** With TAGGCATCTGGGACCTCGGTGT as the sequence, how does the sensor-assay potency score (higher = more potent) read?
**A.** Its sensor-assay potency score (higher = more potent) is -0.272.
